Screening data: PubChem BioAssay, National Center for Advancing Translational Sciences (NCATS)
ALDH1A1 inh: inhibitors of human aldehyde dehydrogenase 1A1; P00352; Purified ALDH1A1, NADH fluorescence, propionaldehyde substrate; Potency, µM (highest dose often 75.3 µM), actives largely listed as inhibitors; actives 7.3% (n = 220,000)
PNC assembly inh: blocks assembly of the perinucleolar compartment | PC3M PTB-GFP, PNC prevalence imaging, 16 h; stronger effect = lower value | activity change (PNC), negative = inhibition, % at 10 µM | actives 3.1% (n = 140,000);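 active = readout at or below -70, meaning at least 70% loss of cells showing the perinucleolar compartment, a nuclear body marking cancer cells; inconclusive = readout between -30 and a set limit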
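PC3M cells stably expressing PTB-GFP, 750–1000 cells/well, treated 16 h at 37 °C with compound (23 nl of library stock), in duplicate. After paraformaldehyde fixation and Hoechst stain, imaged at 20x; PNC prevalence scored by image analysis.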
HPGD block: blocks human HPGD enzyme activity. purified HPGD, NADH fluorescence kinetic, PGE2 substrate. P15428. AID 894. actives 4.3% (n = 150,000). Potency, µM, most hits filed as inhibitors
Target sequence (P15428 whole entry, looked up): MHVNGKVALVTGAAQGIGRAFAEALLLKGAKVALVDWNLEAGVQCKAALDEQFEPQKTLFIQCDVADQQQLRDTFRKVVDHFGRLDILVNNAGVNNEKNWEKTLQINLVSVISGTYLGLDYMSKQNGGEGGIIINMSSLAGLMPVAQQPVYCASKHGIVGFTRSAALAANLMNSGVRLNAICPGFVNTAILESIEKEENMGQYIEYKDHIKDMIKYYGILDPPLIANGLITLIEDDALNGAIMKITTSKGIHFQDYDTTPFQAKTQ
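NADH formation kinetics: reaction with 30 uM PGE2 and 1 mM NAD+ (final), 20 nM enzyme, Tris-HCl pH 8 with Tween 20, after 15 min compound preincubation at room temperature. Fluorescence change, last versus first of five reads.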
Large screens that a line does not name were inactive. Most compounds without a hit are left out; they make up all but 11% or so of the library. Unless noted, calls come from the whole dose curve; as a rule, active = well fitted inhibition curve with a large enough effect (not every such curve was filed as active); inconclusive = small, poorly fitted or top-dose-only effect, or another doubt; inactive = no such curve, though single readings can be large or run the other way.

Clc1ccccc1Cn1nnc2c(NCCN3CCOCC3)ncnc21	ALDH1A1 inh inconclusive
N/C(=N\OC(=O)COc1cc(Cl)c(Cl)cc1Cl)c1ccccn1	none (no result: PNC assembly inh, HPGD block)
COc1ccc(NC(=S)NCCc2ccc(S(N)(=O)=O)cc2)c(OC)c1	ALDH1A1 inh 22µM (no result: PNC assembly inh, HPGD block)
CSc1ccccc1NC(=O)Nc1cccc(Cl)c1C	none (no result: PNC assembly inh, HPGD block)
O=C(O)CC(CC(=O)O)C(=O)O	none (no result: PNC assembly inh)
O=C(COC(=O)Cc1ccsc1)Nc1ccc(S(=O)(=O)N2CCOCC2)cc1	PNC assembly inh inconclusive (no result: HPGD block)
C#CCOCCOCCOCCNc1nc(N2CCOCC2)nc(N2CCN(C(=O)[C@H](C)n3cc(CCCN=C(N)N)nn3)CC2)n1	none
COC(=O)[C@@H](NC(=O)N1CCc2nc(-c3ccccc3)c3c(c2C1)CO[C@@H](C)C3)C(C)C	none (no result: PNC assembly inh)
Cc1ccc(CCC(=O)Nc2ccc(S(N)(=O)=O)cc2)o1	ALDH1A1 inh 14µM
CN1CCN(C(=O)c2cc3nc(-c4ccc(F)cc4)cc(C(F)(F)F)n3n2)CC1	HPGD block 11µM
NC(=S)n1[nH]c(-c2ccc([N+](=O)[O-])cc2)c(N=Nc2cccc([N+](=O)[O-])c2)c1=O	ALDH1A1 inh 25µM (no result: PNC assembly inh, HPGD block)
COc1ccccc1OCCn1cc(/C=N/n2cnnc2)c2ccccc21	none
Nn1cnnc1SCC(=O)Nc1ccc(C2CCCCC2)cc1	ALDH1A1 inh 11.2µM
COc1cccc(NC(=O)CSc2nnc(Cc3cccn3C)n2-c2ccc(F)cc2)c1	ALDH1A1 inh 14µM
Cc1ccsc1C(=O)N1CCC(N2CCC(C(=O)NCC3CCCO3)CC2)CC1 (stereo not drawn)	none (no result: PNC assembly inh, HPGD block)
CCOCC(=O)Nc1ccc(S(=O)(=O)N2CCOCC2)cc1	ALDH1A1 inh 10µM
CS(=O)(=O)N1CCN(c2ccc(NC(=O)c3ccccc3)cc2)CC1	none (no result: PNC assembly inh, HPGD block)
CCC(=O)Nc1ccc(-c2nc(-c3ccccc3)n(CC(=O)N3CCCCC3)n2)cc1	none
O=C(c1ccco1)N1N=C(c2cccs2)CC1c1ccc(F)cc1 (stereo not drawn)	ALDH1A1 inh 20µM, PNC assembly inh inconclusive
CS(=O)(=O)N1CC(C(=O)NC2CCCC2)Oc2ccc(Cl)cc21 (stereo not drawn)	ALDH1A1 inh 10µM
O=C(Nc1ccccc1)c1ccc(N2CCN(c3ccccc3)CC2)c(S(=O)(=O)N2CCOCC2)c1	ALDH1A1 inh inconclusive, HPGD block inconclusive
O=C(N1CCOCC1)n1nnc2ccccc21	PNC assembly inh inconclusive
CCSc1nc2c(c(=O)[nH]c(=O)n2C)n1C/C=C(/C)Cl	ALDH1A1 inh 14µM, HPGD block inconclusive
Cc1cc(C(=O)CN2CCCCC2)c(C)n1-c1ccc(F)cc1	PNC assembly inh inconclusive, HPGD block inconclusive
CC(=O)Nc1ccc(NS(=O)(=O)c2cc([N+](=O)[O-])ccc2C)cc1	none (no result: PNC assembly inh, HPGD block)
CCC(C)(C)n1nnnc1CN1CCN(c2nc3cc(OC)ccc3cc2C#N)CC1	ALDH1A1 inh inconclusive, HPGD block inconclusive
CCCCC1=CC2=C(OC(C)=O)C(=O)C(C)(OC(=O)c3ccco3)C(=O)C2=CO1 (stereo not drawn)	none (no result: PNC assembly inh)
CCOc1cc(N2CCOCC2)c(OCC)cc1NC(=O)C(C)(C)C	none (no result: PNC assembly inh, HPGD block)
O=C(O)CCc1ccc(-c2cccs2)o1	ALDH1A1 inh 1µM, HPGD block 22µM
O=C1NN(c2ccccc2)C(=O)/C1=C\c1cccc(OC(=O)c2cccs2)c1	ALDH1A1 inh 7.94µM, HPGD block 2.51µM
COc1ccccc1N1CCN(C2=NS(=O)(=O)c3ccccc32)CC1	none
O=C(c1nc2ccccc2s1)N1CCSCC1	PNC assembly inh inconclusive, HPGD block 8.9µM
CC(Oc1cccc(F)c1)C(=O)/C=C\N(C)C (stereo not drawn)	HPGD block inconclusive
CCOc1ccccc1NC(=O)Cn1nnc(-c2ccc(OCC)c(OCC)c2)n1	PNC assembly inh inconclusive
COc1ccc(-c2nn(CC(=O)N(C)C)c(=O)c3ccccc23)cc1	ALDH1A1 inh inconclusive, HPGD block inconclusive
Cc1nnc2sc(SCC(=O)Nc3ccc(Cl)cc3)nn2c1=O	none (no result: PNC assembly inh, HPGD block)
CCCCC1=CC2=C(c3ccco3)C(=O)C(C)(OC(=O)c3ccc(OC)cc3)C(=O)C2=CN1c1ccccc1 (stereo not drawn)	ALDH1A1 inh inconclusive (no result: PNC assembly inh)
Cc1ccc2[nH]c(=O)c(CN(Cc3cccs3)Cc3nnnn3CC3CCCO3)cc2c1 (stereo not drawn)	ALDH1A1 inh 20µM
CCOc1cc(C(=O)Nc2ccc(S(=O)(=O)N3CCOCC3)cc2)cc(OCC)c1OCC	none
CCC(CC)NC(=O)CO/N=C/c1ccccc1OC(F)F	HPGD block 20µM
O=C(Cc1ccccc1)NN1C(=O)c2ccccc2C1=O	none (no result: PNC assembly inh, HPGD block)
COc1cccc2cc(/C(=N/O)c3ccccc3)oc12	none (no result: PNC assembly inh, HPGD block)
CN(C)c1ccc(/C=C(\C#N)c2ccccn2)cc1	ALDH1A1 inh 9.46µM
COc1ccc(-c2cc(OC)c3c(C)oc(C)c3c(=O)c2)cc1OC	ALDH1A1 inh 11µM, HPGD block 28µM
COc1cc(/C=N/NC(=O)c2ccccc2Cl)ccc1Oc1ccc([N+](=O)[O-])cn1	none (no result: PNC assembly inh, HPGD block)
